JMJD2A Tudor inh: qHTS Assay for Inhibitors of JMJD2A-Tudor Domain. Lysine-specific demethylase 4A (Homo sapiens), O75164. AlphaScreen JMJD2A-Tudor / H3K4me3 peptide binding. Potency, µM (highest dose often 114 µM), for inactives: top-dose activity change, negative = inhibition, usual class: inhibitors. 390,000 compounds, 4.4% hits; further: on the % scale 0 is the no-effect control and ±100 the full control effect; nearly all actives have a fitted effect of over 50% in size
GLS inh: qHTS for Inhibitors of Glutaminase (GLS) | Glutaminase kidney isoform, mitochondrial (Homo sapiens), O94925 | GLS enzymatic activity, qHTS titration | Potency, µM (doses to about 45.5 µM), for the others: top-dose activity change, negative = inhibition, usual class: inhibitors | 410,000 compounds, 0.21% hits; further: on the % scale 0 is the no-effect control and ±100 the full control effect
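Assay buffer: 45 mM KH2PO4 pH 8.2, 0.02% Tween-20. hKGA acts on L-glutamine (1 mM solution added); product glutamate is reported by an oxidase/peroxidase Amplex Red coupling, with fluorescence taken at baseline and 30 min.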
HP1b binding inh: HTS for Inhibitors of HP1-beta Chromodomain Interactions with Methylated Histone Tails. Chromobox protein homolog 1 (Homo sapiens), P83916. 390,000 compounds, 0.56% hits. Potency, µM (titrated, usually from 114 µM), without a hit: top-dose activity change, negative = inhibition, actives largely listed as inhibitors. AlphaScreen HP1-beta / biotin-H3K9me3 peptide binding. AID 540317, 2011; further: nearly all actives have a fitted effect of over 70% in size
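AlphaScreen: HP1-beta (50 nM) preformed 30 min with biotin-H3(1-18)K9me3 peptide (50 nM) in PBS pH 7.4, 0.01% Tween-20. Compound added for 30 min at RT, then streptavidin donor/nickel chelate acceptor beads (10 ug/mL) for 30 min.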
G9a block: qHTS Assay for Inhibitors of Histone Lysine Methyltransferase G9a. AID 504332, 2011. 350,000 compounds, 8.8% hits. Potency, µM (titrated, usually from 102 µM), inactives show at the top dose activity, negative = inhibition, actives largely listed as inhibitors. G9a H3K9 monomethylation, AlphaScreen, 2 h; further: on the % scale 0 is the no-effect control and ±100 the full control effect; nearly all actives have a fitted effect of over 75% in size
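Readings reflect AlphaScreen signal from monomethyl-H3K9 antibody detection. HMT at 20 nM; substrate b-H3K9 500 nM; cofactor SAM 20 uM; 2 h RT reaction; compounds tested as titrations in qHTS with 15 min preincubation.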
BAZ2B block: qHTS Assay for Inhibitors of BAZ2B; Bromodomain adjacent to zinc finger domain protein 2B (Homo sapiens), Q9UIF8; AlphaScreen BAZ2B-H3K14Ac peptide displacement; Potency, µM (doses to about 114 µM), for the others: at the top dose activity change, negative = inhibition, actives largely listed as inhibitors; 360,000 compounds, 4.4% hits; AID 504333, 2011; further: on the % scale 0 is the no-effect control and ±100 the full control effect; nearly all actives have a fitted effect of over 60% in size
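In this displacement format the biotinylated H3(5-23) peptide acetylated at Lys14 serves as ligand at 50 nM, with BAZ2B at 50 nM in PBS pH 7.4 containing 0.01% Tween-20. Donor and acceptor beads are 10 ug/mL final.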
* hit, by the source's call; ? = inconclusive; nt = not tested or not shown; ! = repeats disagree; [ ] = dose if it differs, or a comment. Hits are enriched below; roughly 10% of the tested compounds scored in any of these assays. The call rests on the fitted dose curve; in most records, active means well fitted curve in the direction sought with a large enough effect; inconclusive means small, poorly fitted or top-dose-only effect, or another doubt; inactive means no such curve, though single readings can be large; an effect the other way counts as inactive or inconclusive. Potency means the concentration at half of the fitted maximal effect.

SMILES	JMJD2A Tudor inh	GLS inh	HP1b binding inh	G9a block	BAZ2B block
Cc1cc(-c2ccc(C(C)C)c(S(=O)(=O)N3CCC(C)CC3)c2)on1	0.0%	7.9%	35.6%	nt	4.5%
COc1ccc(-c2nn(CCC(=O)O)cc2/C=C2\SC(N)=NC2=O)cc1OC	?	12.7%	25.3%	?	56.2µM*
CCCCNC(=S)Nc1cccc2cnccc12	-6.2%	2.8%	2.8%	44.7µM*	12.2%
CCOc1cc(/C=C2/C(=N)N3N=C(CC)SC3=NC2=O)ccc1OC(=O)c1ccco1	-33.3%	-18.9%	-3.3%	nt	-16.9%
CCn1c(NC(C)=O)nc2ccccc21	39.8µM*	5.6%	9.3%	10µM*	-19.6%
O=C(C1CCN(CC2CC=CCC2)CC1)N(CCc1ccccc1)Cc1ccccc1 (configuration not stated)	?	1.4%	42.0%	44.7µM*	79.4µM*
CCOC(=O)c1nnc2ccnn2c1N	89.1µM*	-0.7%	2.1%	?	-3.3%
Cc1ccc(S(=O)(=O)c2nc(-c3ccc(F)cc3)oc2SCC(N)=O)cc1	-9.4%	0.1%	34.5%	12.6µM*	0.4%
CCC(C)NC(=O)c1ccc(Cn2c(=O)c3cccn3c3cccnc32)cc1 (configuration not stated)	1.1%	-3.8%	33.7%	9.0%[59 µM]	-1.5%
O=C(NC(=S)N1CCCCCC1)c1ccccc1	-16.3%	5.2%	37.1%	nt	?
COc1ccc(C2CC(=O)C(CS(=O)(=O)c3ccccc3)C(=O)C2)cc1 (configuration not stated)	-3.8%[11.4 µM]	-17.0%	-9.5%	45.1%	14.5%
CC(C)(C)c1ccc(/C=N/NC(=S)NCc2ccccc2)cc1	-13.6%	2.4%	23.6%	23.7%[59 µM]	-0.3%
CO[C@H]1C=CO[C@@]2(C)Oc3c(C)c(O)c4c(O)c(c(C=NN5CCN(C)CC5)c(O)c4c3C2=O)NC(=O)C(C)=CC=C[C@H](C)[C@H](O)[C@@H](C)[C@@H](O)[C@@H](C)[C@H](OC(C)=O)[C@@H]1C	?	1.9%	-22.1%	?	44.7µM*
Cc1ccc(N2C(=O)C3C4C=CC(CC4)C3C2=O)c([N+](=O)[O-])c1 (configuration not stated)	-14.9%	-1.8%	24.1%	?	-19.6%
OC(CN1CCCCC1)Cn1c2ccccc2c2ccccc21 (configuration not stated)	5.7%	2.9%	43.5%	31.3%	15.1%
C=CCOc1c(CNc2ccc3[nH]c(=O)[nH]c3c2)cccc1OC	44.7µM*	-17.7%	?	nt	-7.4%
N#CC(CC(=O)OCc1ccccc1)NC(=O)OCc1ccccc1 (configuration not stated)	nt	-5.5%	nt	nt	nt
c1cncc(-c2nc(NCCCn3ccnc3)c3ccccc3n2)c1	20µM*	-0.7%	21.3%	-24.8%	10µM*
COc1ccc(C=C2NC(=S)NC2=O)cc1	-30.3%	1.2%	-6.1%	nt	nt
CC1C(=O)NN=C1C(=O)N/N=C\c1ccc(O)cc1O (configuration not stated)	39.8µM*	19.2%	16.2%	4.5%[59 µM]	11.2µM*
CCOC(=O)NN=C1c2ccccc2-c2ccccc21	-5.4%	-16.0%	35.5%	12.6%[59 µM]	-2.3%
Cc1ccc(C)c(Oc2cc(NN3CCCCC3)c([N+](=O)[O-])cc2[N+](=O)[O-])c1	?	12.7%	-12.1%	7.94µM*	?
CC(C)CCC(O)(CCC(C)C)C(=O)NNc1ccccc1	2.5%[57.1 µM]	18.0%	32.5%	50.1µM*	-5.0%
CC(=O)Nc1ccc(SCC(=O)c2cc(C)n(-c3ccccc3)c2C)cc1	-22.6%	-0.9%	3.8%	?	44.7µM*
COc1ccccc1OCC(=O)Nc1ccc(S(=O)(=O)N2CCOCC2)cc1	-24.4%	2.9%	-11.8%	79.4µM*	-2.9%
SMILES	JMJD2A Tudor inh	GLS inh	HP1b binding inh	G9a block	BAZ2B block
Cc1ccc(S(=O)(=O)N/N=C\c2ccc([N+](=O)[O-])o2)cc1	-24.5%	6.5%	4.5%	3.55µM*	-4.6%
Cc1ccc2ccccc2c1C(O)c1ncc(-c2ccccc2Cl)[nH]1 (configuration not stated)	nt	0.6%	nt	nt	nt
CCC1(CC)C(=O)C2=C3C1[C@H](C(=O)OC)CC(C(=O)OC)C[C@H]3[C@H]1C(=O)N(C)C(=O)[C@H]1[C@H]2C (some centres not stated)	-17.2%	nt	22.7%	nt	nt
CCn1c(SCC(=O)N2CCOCC2)nc2sc3c(c2c1=O)CCCC3	-7.4%	-15.6%	28.3%	?	2.9%
CCc1nccn1CCC(=O)NC1CC(C)(C)Cc2c1cnn2-c1cccc(F)c1 (configuration not stated)	-16.9%	-2.6%	34.6%	18.7%	-12.0%
O=C(N/N=C/c1ccsc1)c1cc(-c2ccncc2)nc2ccccc12	-17.1%	17.0%	16.2%	3.1%	-24.8%
CC1(C)SC2C(C(=O)O)N=C(Cc3ccccc3)N2C1C(=O)O (configuration not stated)	?	15.8µM*	70.7%	nt	nt
O=C(Nc1ccccc1C(=O)NCCCn1ccnc1)c1ccccc1	-23.4%	-0.1%	44.1%	-16.3%	-4.5%
Cc1cc(C)cc(NC(=O)Cc2ccc(-n3cccc3)cc2)c1	11.3%[57.1 µM]	-4.5%	28.2%	20.4%	-9.5%
CC(C)c1ccc(NC(=O)C(c2ccc3c(c2)OCO3)N2CCCCC2)cc1 (configuration not stated)	-14.5%	1.1%	34.8%	?	2.1%
Cc1ccccc1NC(=O)CSc1ncc2c(n1)-c1ccccc1N(C)S2(=O)=O	-10.4%	-10.7%	9.0%	-3.1%[59 µM]	-15.6%
CC(=O)N1c2cc3ccccc3cc2N(C(C)=O)c2cc3ccccc3cc21	-8.3%	-2.7%	9.1%[57 µM]	nt	nt
COc1cc(S(=O)(=O)N2CCOCC2)ccc1NC(=O)COC(=O)CC12CC3CC(CC(C3)C1)C2	-20.0%	-2.1%	41.0%	1.41µM*	-2.3%
OCCN1CCN(CCCN2c3ccccc3Sc3ccc(Cl)cc32)CC1	?	-3.2%	-16.0%	2.7%[12.7 µM]	?
Brc1ccc(-c2nn3c(-c4ccccn4)nnc3s2)o1	14.1µM*	-17.2%	33.5%	20µM*	17.8µM*
COc1cc(Br)cc(CNc2ccc(F)c([N+](=O)[O-])c2)c1O	?	0.8%	-2.6%	44.7µM*	?
CO[C@H]1/C=C/O[C@@]2(C)Oc3c(C)c(O)c4c(O)c(c(C=NN5CCN(C)CC5)c(O)c4c3C2=O)NC(=O)/C(C)=C\C=C\[C@H](C)[C@H](O)[C@@H](C)[C@@H](O)[C@@H](C)[C@H](OC(C)=O)[C@@H]1C	-36.0%	3.5%	?	-23.2%[12.7 µM]	?
O=C(N/N=C/c1ccccn1)c1cc(-c2ccncc2)nc2ccccc12	-0.7%	-8.5%	40.4%	-3.8%[59 µM]	79.4µM*
